The full data set covers some 7,900 targets. This sample favours those with a hit. About 0.6% of all pairs of compound and target were hits.
Key:
Assay in all cases: log2 fold change, soluble protein after heating vs DMSO (PISA); higher = thermal stabilisation; K562 cells, 10 uM, 30 min; active = over 0.2 and 3.5 SD of the protein, either way, in both replicates (recomputed)
[1] = compound: CN1CCN(CCOc2cc(OC3CCOCC3)c3c(Nc4c(Cl)ccc5c4OCO5)ncnc3c2)CC1 [saracatinib]
Method in brief: (§1)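 K562 cells at 2×10^6 cells/mL were given 10 μM compound for 30 min. Aliquots then went through 3 min of heating across 48°C-58°C, were pooled, and were extracted in PBS with 0.5% NP-40 at 4°C, and the supernatant after 21,000xg for 90 min was quantified by TMTpro 16plex LC-MS/MS with channel sums equalised. Thermal stability relative to control samples, from duplicates, is given as log2 fold change.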

[2] = compound: CN1CCN(c2nc(C3=C(c4c[nH]c5ccccc45)C(=O)NC3=O)c3ccccc3n2)CC1 [sotrastaurin]
Method in brief: as §1

[3] = compound: CN1CC[C@H](c2c(O)cc(O)c3c(=O)cc(-c4ccccc4Cl)oc23)[C@H](O)C1 [alvocidib]
Method in brief: as §1

[4] = compound: CN1CCc2c(c3ccccc3n2Cc2ccc(C(=O)NO)cc2)C1 [Tubastatin A]
Method in brief: as §1

[5] = compound: CNC(=O)C1=CC=CC=C1NC2=NC(=NC=C2Cl)NC3=C(C=C(C=C3)N4CCOCC4)OC
Method in brief: as §1

[6] = compound: CNC(=O)c1ccc(Nc2ncc(C(F)(F)F)c(NCc3nccnc3N(C)S(C)(=O)=O)n2)cc1 [defactinib]
Method in brief: as §1

[7] = compound: CNCc1ccc(-c2[nH]c3cc(F)cc4c3c2CCNC4=O)cc1 [rucaparib]
Method in brief: as §1

[8] = compound: CNc1nc(-c2ccc3c(N)n[nH]c3c2)cc(N2C[C@@H](C(=O)NC3CCCCC3)CC[C@H]2C)n1
Method in brief: as §1

[9] = compound: COC(=O)N[C@@H](C)CNc1nccc(-c2cn(C(C)C)nc2-c2cc(Cl)cc(NS(C)(=O)=O)c2F)n1 [encorafenib]
Method in brief: as §1

[10] = compound: COC(=O)[C@H](CCSC)NC(=O)C1=C(C=C(C=C1)NC[C@H](CS)N)C2=CC=CC=C2
Method in brief: as §1

Measured: log2 fold change

GLUL (UniProt P15104)
Sequence of UniProt P15104 (P15104 whole entry, looked up): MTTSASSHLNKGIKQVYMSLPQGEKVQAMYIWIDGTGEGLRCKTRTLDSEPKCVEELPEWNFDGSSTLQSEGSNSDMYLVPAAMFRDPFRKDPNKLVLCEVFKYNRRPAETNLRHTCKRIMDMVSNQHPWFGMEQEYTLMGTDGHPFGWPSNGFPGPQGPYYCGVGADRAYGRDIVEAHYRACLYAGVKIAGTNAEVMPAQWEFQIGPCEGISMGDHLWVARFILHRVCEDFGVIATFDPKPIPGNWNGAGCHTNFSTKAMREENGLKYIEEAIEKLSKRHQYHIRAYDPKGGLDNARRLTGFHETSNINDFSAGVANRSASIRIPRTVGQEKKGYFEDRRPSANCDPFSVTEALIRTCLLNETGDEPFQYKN
inactive: [1] 0.012 | [2] -0.058 | [3] 0.026 | [4] 0.048 | [5] 0.142 | [6] 0.036 | [7] -0.039 | [8] -0.153 | [9] -0.02 | [10] 0.038

HBA1 (UniProt P69905)
inactive: [1] -0.017 | [2] 0.036 | [3] -0.02 | [4] 0.035 | [5] -0.01 | [6] -0.014 | [7] -0.036 | [8] 0.011 | [9] -0.043 | [10] -0.034

HDAC6 (UniProt Q9UBN7)
active: [4] 1.01
inactive: [1] -0.067 | [2] -0.013 | [3] -0.009 | [5] -0.037 | [6] -0.028 | [7] -0.028 | [8] 0.09 | [9] -0.135 | [10] -0.014

GLB1 (UniProt P16278)
inactive: [1] -0.011 | [2] 0.059 | [3] -0.018 | [4] -0.032 | [5] 0.034 | [6] 0.004 | [7] 0 | [8] 0.002 | [9] 0.003 | [10] 0.036

GABARAPL1 isoform 2 (UniProt Q9H0R8)
Sequence of UniProt Q9H0R8 (Q9H0R8 whole entry, looked up): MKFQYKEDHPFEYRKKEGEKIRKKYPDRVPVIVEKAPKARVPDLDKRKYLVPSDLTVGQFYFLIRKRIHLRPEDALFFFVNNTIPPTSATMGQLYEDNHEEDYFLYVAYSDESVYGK
inactive: [1] -0.057 | [2] 0 | [3] -0.019 | [4] 0.08 | [5] 0.023 | [6] -0.011 | [7] -0.079 | [8] -0.006 | [9] -0.004 | [10] -0.058

GTF3A (UniProt Q92664)
inactive: [1] 0.019 | [2] -0.008 | [3] -0.113 | [4] -0.072 | [5] -0.03 | [6] -0.18 | [7] 0.206 | [8] -0.005 | [9] -0.138 | [10] 0

HK2 (UniProt P52789)
inactive: [1] 0.008 | [2] -0.075 | [3] -0.054 | [4] -0.006 | [6] -0.08 | [7] -0.011 | [8] -0.045 | [9] 0.026 | [10] -0.005
active: [5] -0.334

HBZ (UniProt P02008)
Sequence of UniProt P02008 (P02008 whole entry, looked up): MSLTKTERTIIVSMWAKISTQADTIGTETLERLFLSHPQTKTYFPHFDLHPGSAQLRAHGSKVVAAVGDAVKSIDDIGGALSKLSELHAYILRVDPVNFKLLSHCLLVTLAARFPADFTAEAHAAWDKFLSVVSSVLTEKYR
inactive: [1] 0.022 | [2] 0.03 | [3] 0.036 | [4] 0 | [5] -0.041 | [6] 0.011 | [7] -0.026 | [8] -0.006 | [9] -0.004 | [10] -0.025

HSPA8 (UniProt P11142)
Sequence of UniProt P11142 (P11142 whole entry, looked up): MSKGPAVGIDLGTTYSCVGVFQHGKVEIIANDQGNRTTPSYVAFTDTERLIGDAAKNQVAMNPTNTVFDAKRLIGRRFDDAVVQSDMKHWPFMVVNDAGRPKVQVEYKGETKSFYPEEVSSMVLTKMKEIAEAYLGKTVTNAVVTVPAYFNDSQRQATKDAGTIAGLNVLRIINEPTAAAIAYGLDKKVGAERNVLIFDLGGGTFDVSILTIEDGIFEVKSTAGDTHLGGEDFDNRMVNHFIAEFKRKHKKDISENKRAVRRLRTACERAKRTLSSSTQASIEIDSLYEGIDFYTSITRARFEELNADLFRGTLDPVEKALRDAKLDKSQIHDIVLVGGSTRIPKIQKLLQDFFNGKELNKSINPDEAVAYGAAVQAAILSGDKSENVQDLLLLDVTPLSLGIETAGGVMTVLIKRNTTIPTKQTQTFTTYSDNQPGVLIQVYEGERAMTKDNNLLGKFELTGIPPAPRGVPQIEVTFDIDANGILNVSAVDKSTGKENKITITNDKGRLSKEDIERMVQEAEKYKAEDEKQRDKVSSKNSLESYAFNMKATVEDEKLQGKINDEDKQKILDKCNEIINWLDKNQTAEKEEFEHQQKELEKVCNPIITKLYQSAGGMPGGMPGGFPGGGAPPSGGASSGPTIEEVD
inactive: [1] 0.067 | [2] 0.007 | [3] 0.01 | [4] -0.019 | [5] 0.139 | [6] 0.006 | [7] -0.029 | [8] -0.002 | [9] -0.009 | [10] 0.042

FEN1 (UniProt P39748)
inactive: [1] -0.087 | [2] -0.028 | [3] -0.099 | [4] 0.116 | [5] -0.092 | [6] -0.139 | [7] -0.128 | [8] 0.183 | [9] 0.054 | [10] -0.087

GMEB2 (UniProt Q9UKD1)
active: [7] 0.275
inactive: [1] 0.018 | [2] -0.019 | [3] -0.197 | [4] 0.051 | [5] -0.065 | [6] -0.156 | [8] -0.023 | [9] -0.007 | [10] 0.008

HOMER1 (UniProt Q86YM7)
inactive: [1] 0.032 | [2] 0.045 | [3] -0.047 | [4] -0.084 | [5] 0.021 | [6] 0.015 | [7] 0.021 | [8] 0.007 | [9] 0.04 | [10] -0.047

HRAS (UniProt P01112)
Sequence of UniProt P01112 (P01112 whole entry, looked up): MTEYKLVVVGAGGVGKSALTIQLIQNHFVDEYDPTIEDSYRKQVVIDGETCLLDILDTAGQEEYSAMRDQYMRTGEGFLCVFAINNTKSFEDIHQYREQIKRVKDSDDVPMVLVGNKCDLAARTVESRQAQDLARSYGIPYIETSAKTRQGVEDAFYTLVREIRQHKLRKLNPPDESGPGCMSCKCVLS
inactive: [1] 0.002 | [2] 0.091 | [3] -0.075 | [4] 0.014 | [5] -0.015 | [6] -0.012 | [7] 0.072 | [8] 0.077 | [9] -0.042 | [10] 0.062

GAPVD1 isoform 6 (UniProt Q14C86)
Sequence of UniProt Q14C86 (Q14C86 whole entry, looked up): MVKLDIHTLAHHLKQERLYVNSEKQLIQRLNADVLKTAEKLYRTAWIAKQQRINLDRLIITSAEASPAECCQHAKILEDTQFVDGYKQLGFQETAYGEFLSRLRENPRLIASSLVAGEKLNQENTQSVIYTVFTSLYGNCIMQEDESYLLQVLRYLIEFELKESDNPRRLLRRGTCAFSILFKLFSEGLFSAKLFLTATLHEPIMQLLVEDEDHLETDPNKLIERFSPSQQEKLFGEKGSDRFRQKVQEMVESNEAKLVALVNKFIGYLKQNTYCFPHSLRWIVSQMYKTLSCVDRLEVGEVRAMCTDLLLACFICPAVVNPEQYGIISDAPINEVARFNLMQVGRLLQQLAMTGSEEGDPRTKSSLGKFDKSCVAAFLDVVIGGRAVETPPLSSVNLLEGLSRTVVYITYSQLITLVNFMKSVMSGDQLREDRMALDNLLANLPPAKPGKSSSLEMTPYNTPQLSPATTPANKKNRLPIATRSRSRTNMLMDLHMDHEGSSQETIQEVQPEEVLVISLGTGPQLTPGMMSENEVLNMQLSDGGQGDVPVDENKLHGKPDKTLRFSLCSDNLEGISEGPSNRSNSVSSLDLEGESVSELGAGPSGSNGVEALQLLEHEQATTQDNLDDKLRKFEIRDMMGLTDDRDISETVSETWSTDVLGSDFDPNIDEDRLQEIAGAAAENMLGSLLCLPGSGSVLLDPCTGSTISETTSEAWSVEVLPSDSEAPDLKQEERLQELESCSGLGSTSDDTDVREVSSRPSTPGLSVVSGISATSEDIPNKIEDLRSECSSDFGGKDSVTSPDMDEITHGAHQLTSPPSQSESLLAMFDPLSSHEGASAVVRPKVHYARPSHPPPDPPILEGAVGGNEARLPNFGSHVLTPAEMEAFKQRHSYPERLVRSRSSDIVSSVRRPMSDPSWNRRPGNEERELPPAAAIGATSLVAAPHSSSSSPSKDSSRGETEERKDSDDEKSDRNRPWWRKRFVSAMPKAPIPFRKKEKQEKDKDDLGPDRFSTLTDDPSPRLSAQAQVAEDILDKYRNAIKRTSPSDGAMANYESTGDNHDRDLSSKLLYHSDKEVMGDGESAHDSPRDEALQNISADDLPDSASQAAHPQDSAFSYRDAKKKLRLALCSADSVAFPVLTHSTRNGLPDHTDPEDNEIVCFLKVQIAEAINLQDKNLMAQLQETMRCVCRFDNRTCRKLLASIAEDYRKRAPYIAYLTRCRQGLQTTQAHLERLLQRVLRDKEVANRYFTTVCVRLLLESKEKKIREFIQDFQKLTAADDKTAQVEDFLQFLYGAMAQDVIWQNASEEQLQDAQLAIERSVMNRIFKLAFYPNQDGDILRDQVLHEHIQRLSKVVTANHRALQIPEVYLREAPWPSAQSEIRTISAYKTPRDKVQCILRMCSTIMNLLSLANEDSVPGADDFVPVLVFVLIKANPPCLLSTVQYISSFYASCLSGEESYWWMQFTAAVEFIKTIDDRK
inactive: [1] -0.04 | [2] -0.158 | [3] -0.063 | [4] -0.009 | [5] -0.007 | [6] -0.07 | [7] 0.103 | [8] 0.032 | [9] 0.125 | [10] -0.043

HADHA (UniProt P40939)
Sequence of UniProt P40939 (P40939 whole entry, looked up): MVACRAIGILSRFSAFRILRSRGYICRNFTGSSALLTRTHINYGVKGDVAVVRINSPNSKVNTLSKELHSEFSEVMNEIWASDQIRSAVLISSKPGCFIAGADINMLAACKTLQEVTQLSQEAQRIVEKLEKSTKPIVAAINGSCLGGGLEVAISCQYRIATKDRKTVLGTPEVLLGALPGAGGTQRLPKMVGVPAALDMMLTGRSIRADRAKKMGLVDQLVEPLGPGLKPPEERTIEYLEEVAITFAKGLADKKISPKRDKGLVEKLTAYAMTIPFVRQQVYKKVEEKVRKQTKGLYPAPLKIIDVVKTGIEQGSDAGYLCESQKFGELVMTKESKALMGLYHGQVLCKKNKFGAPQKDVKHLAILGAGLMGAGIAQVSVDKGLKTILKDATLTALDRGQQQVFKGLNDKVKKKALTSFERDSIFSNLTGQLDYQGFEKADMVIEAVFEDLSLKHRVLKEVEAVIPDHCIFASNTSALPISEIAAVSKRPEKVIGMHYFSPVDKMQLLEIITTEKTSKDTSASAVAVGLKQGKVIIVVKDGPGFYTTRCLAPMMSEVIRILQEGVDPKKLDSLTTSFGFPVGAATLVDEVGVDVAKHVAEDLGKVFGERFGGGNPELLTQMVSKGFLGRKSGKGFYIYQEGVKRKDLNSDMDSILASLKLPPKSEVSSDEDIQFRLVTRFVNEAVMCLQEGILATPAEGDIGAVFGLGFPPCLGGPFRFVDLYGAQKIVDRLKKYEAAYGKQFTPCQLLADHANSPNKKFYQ
active: [8] 0.595
inactive: [1] -0.102 | [2] 0.032 | [3] -0.238 | [4] 0.05 | [5] 0.044 | [6] -0.19 | [7] 0.177 | [9] -0.024 | [10] -0.191

GPAT4 (UniProt Q86UL3)
Sequence of UniProt Q86UL3 (Q86UL3 whole entry, looked up): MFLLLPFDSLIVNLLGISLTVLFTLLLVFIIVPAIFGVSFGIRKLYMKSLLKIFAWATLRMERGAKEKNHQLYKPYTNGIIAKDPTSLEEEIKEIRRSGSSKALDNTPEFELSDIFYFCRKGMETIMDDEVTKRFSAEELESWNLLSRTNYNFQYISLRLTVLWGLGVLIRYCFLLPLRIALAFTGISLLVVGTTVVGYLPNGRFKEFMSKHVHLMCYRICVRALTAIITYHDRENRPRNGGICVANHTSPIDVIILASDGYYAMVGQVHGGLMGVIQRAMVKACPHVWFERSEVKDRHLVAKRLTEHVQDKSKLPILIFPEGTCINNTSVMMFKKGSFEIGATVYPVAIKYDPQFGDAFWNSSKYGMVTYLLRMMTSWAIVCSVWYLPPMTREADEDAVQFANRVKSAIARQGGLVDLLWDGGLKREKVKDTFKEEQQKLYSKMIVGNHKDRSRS
inactive: [1] 0.042 | [2] 0.046 | [3] -0.046 | [4] -0.039 | [5] 0.04 | [6] -0.017 | [7] 0.055 | [8] -0.069 | [9] -0.021 | [10] 0.031

FCHO1 (UniProt O14526)
inactive: [1] -0.064 | [2] -0.162 | [3] -0.049 | [4] 0.007 | [5] 0.043 | [6] -0.042 | [7] 0.248 | [8] 0.054 | [9] 0.101 | [10] 0.046

GYS1 (UniProt P13807)
Sequence of UniProt P13807 (P13807 whole entry, looked up): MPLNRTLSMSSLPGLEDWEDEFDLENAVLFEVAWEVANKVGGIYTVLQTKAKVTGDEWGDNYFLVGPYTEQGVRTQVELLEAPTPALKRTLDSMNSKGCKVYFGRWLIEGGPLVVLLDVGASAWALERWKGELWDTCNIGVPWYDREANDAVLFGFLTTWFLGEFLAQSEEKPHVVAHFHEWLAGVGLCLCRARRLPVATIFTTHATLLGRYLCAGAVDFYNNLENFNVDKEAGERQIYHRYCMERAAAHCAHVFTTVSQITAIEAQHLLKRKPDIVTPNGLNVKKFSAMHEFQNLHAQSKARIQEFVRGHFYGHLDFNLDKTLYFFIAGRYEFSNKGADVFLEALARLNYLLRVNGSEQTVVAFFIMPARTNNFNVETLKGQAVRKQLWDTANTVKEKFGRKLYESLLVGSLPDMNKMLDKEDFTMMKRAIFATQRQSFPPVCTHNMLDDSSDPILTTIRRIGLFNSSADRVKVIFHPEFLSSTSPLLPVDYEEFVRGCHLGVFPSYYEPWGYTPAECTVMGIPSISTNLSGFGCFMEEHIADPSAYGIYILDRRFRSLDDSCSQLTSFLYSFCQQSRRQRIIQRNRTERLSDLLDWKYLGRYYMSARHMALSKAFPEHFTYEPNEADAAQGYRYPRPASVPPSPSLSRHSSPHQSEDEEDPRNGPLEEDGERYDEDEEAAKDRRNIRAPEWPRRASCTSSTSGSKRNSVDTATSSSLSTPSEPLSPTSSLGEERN
inactive: [1] -0.255 | [2] -0.286 | [3] 0.1 | [4] 0.035 | [5] 0.107 | [6] 0.057 | [7] 0.077 | [8] 0.193 | [9] 0.176 | [10] -0.047

GNAS (UniProt Q5JWF2)
inactive: [1] -0.023 | [2] 0.036 | [3] 0.025 | [4] 0.011 | [5] -0.004 | [6] 0.012 | [7] 0.029 | [8] 0.069 | [9] 0.021 | [10] -0.041
